From PubChem BioAssay (Tox21) come the findings set out here.

The nature of assay [1]: qHTS assay to identify small molecule antagonists of the sonic hedgehog signaling (Shh) pathway - cell viability counter screen (AID 1259367). Also: nearly all actives have a fitted effect of over 55% in size. The method in brief: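 CellTiter-Fluor signal in conditioned medium-stimulated 3T3 Gli1-Luc cells, 23 hr compound exposure, 37C.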
For orientation: In qHTS, concentration-response curves come from the screen itself.

Assay [2] is described as follows: qHTS assay to identify small molecule agonists of the sonic hedgehog signaling (Shh) pathway (AID 1259368; calls by dose curve;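 also: NIH/3T3-derived 3T3Gli1-Luc cells carrying a stable Gli1-driven firefly luciferase reporter; series mostly up to about 92 µM; nearly all actives have a fitted effect of over 15% in size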). A digest of the protocol:
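Hedgehog pathway agonism scored by increased firefly luciferase luminescence in 3T3Gli1-Luc cells treated 24 hr at 37 C; detection used a 30 min room-temperature reagent incubation.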

Assay [3] deals with Estrogen receptor beta (Homo sapiens) (UniProt Q92731). The experiment in a line: qHTS assay to identify small molecule agonists of the estrogen receptor beta (ER-beta) signaling pathway (AID 1259377; active = well fitted activation curve with a large enough effect in the signal ratio in the repeat runs, not every such curve was filed as active; the % refers to the signal ratio; also: potency is read from the fitted curve at half-maximal effect). The method in brief:
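Beta-lactamase reporter readout: fluorescence of LiveBLAzer B/G FRET substrate after 2 h at room temperature, following 16 h compound treatment of ER-beta-UAS-bla HEK293T cells at 37C in 2% charcoal-stripped FBS medium.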

The target is the same in assay [4]. The assay can be described thus: qHTS assay to identify small molecule antagonists of the estrogen receptor beta (ER-beta) signaling pathway (AID 1259378; active = well fitted inhibition curve with a large enough effect in the signal ratio in the repeat runs, not every such curve was filed as active; the % refers to the signal ratio). A digest of the protocol: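 Antagonist mode: compounds added to beta-lactamase reporter HEK293T ER-beta-UAS cells stimulated with E2 (1nM final), 16 hr at 37C. LiveBLAzer B/G FRET substrate, 2 hours room temperature, fluorescence read-out.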

Assay [5] can be described thus: qHTS assay to identify small molecule agonists of the androgen receptor (AR) signaling pathway in the presence of an antagonist - cell viability counter screen (AID 1259379).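 Also: MDA-kb2 human breast cancer cells carrying an MMTV luciferase reporter; series mostly up to about 92 µM; nearly all actives have a fitted effect of over 25% in size.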 The method in brief:
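MDA-kb2 viability measured by CellTiter-Fluor fluorescence in the same wells as the luciferase signal; nilutamide 3.0uM final; 15-point compound titration; 16 hr at 37C.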

The nature of assay [6]: qHTS assay to identify small molecule agonists of the estrogen receptor beta (ER-beta) signaling pathway - cell viability counter screen (AID 1259380). Also: nearly all actives have a fitted effect of over 30% in size. The method in brief:
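Measured: luminescence from CellTiter-Glo after 30 min at room temperature, added to wells already read for the LiveBLAzer FRET reporter (2 hr substrate); ER-beta-UAS-bla HEK293T cells had 16 hr compound treatment at 37C, 5% CO2.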

Assay [7] in a line: qHTS assay to identify small molecule antagonists of the estrogen receptor beta (ER-beta) signaling pathway - cell viability counter screen (AID 1259382).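 Also: HEK293T cells carrying ER-beta-UAS-bla reporter stimulated with estradiol; series mostly up to about 92 µM; nearly all actives have a fitted effect of over 55% in size.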 A digest of the protocol: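 Readout: luminescence, CellTiter-Glo, same wells as bla assay. System: ER-beta-UAS-bla GripTite HEK293T, 2% charcoal-stripped FBS. Exposure: compounds plus 1nM 17-beta-estradiol, 16 hr, 37C.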
A short description of assay [8]: qHTS assay to identify small molecule antagonists of the sonic hedgehog signaling (Shh) pathway (AID 1259369; calls by dose curve; also: nearly all actives have a fitted effect of over 45% in size). A digest of the protocol: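 NIH/3T3 stable Gli1-Luc clone, 2,000 cells/well, 4hr settle; cpd + conditioned medium 24hr; Luc reagent 30min RT; luminescence.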
In assay [9] the target is Androgen receptor (Homo sapiens) (UniProt P10275). The assay can be described thus: qHTS assay to identify small molecule agonists of the androgen receptor (AR) signaling pathway in the presence of an antagonist (AID 1259381; calls by dose curve; also: nearly all actives have a fitted effect of over 15% in size). The method in brief: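 Luminescent ONE-Glo read, 30min at room temperature, follows 16hr compound exposure (15 concentrations) of MDA-kb2 cells at 37C, 0% CO2, with nilutamide added at 3.0uM final.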

Records with an inconclusive call do not appear. The source made the active and inactive calls. Unless noted, calls follow the shape of the dose curve; as a rule, active = well fitted curve in the direction sought with a large enough effect in the repeat runs; inconclusive = weak or mixed curves; inactive = no such curve, though single readings can be large; an effect the other way counts as inactive or inconclusive.
% is scaled to controls: 0 for no effect and ±100 for the full control effect.

Androgen receptor (Homo sapiens), sequence (P10275 whole entry, looked up): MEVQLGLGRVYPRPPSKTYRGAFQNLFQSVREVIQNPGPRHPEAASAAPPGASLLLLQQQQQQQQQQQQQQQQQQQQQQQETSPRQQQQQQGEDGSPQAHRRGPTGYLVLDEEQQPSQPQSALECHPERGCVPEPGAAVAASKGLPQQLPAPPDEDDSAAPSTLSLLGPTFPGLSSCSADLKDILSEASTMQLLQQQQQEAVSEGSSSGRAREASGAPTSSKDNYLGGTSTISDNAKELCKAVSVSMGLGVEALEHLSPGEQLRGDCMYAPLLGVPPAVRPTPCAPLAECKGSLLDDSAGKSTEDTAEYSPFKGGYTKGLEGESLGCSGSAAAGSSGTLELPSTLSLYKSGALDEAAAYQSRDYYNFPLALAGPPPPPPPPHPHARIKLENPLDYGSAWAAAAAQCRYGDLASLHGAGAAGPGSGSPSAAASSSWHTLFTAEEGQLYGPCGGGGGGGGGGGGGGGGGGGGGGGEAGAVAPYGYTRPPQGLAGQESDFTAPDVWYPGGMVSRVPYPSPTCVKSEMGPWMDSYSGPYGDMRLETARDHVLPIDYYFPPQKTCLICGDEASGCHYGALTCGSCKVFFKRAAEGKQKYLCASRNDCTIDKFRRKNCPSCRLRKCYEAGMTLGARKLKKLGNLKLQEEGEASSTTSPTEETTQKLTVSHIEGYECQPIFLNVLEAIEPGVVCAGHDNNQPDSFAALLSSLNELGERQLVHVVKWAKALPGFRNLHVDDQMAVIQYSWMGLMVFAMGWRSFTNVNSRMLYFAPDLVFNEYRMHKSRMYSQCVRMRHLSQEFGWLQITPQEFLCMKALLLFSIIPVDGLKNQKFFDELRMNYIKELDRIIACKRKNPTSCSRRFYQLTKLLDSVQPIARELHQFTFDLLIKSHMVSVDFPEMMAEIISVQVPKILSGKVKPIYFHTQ
Estrogen receptor beta (Homo sapiens), sequence (Q92731 whole entry, looked up): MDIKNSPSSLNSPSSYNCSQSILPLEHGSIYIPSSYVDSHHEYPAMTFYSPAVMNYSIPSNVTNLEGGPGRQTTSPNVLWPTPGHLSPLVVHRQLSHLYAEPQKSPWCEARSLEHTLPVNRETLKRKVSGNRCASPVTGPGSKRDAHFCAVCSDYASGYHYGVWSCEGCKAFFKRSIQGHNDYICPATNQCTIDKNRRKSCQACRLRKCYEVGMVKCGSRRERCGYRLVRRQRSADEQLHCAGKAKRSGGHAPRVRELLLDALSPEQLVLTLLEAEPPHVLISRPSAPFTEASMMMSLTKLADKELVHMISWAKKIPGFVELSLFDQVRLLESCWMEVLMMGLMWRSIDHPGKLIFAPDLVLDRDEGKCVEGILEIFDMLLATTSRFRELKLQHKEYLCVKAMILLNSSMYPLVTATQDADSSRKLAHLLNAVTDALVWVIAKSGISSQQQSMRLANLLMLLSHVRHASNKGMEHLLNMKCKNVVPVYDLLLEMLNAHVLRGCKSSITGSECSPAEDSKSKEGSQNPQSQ

For the molecule `C=CCCCCCCCCOC(C)=O`, the molecule was called inactive in [1], in assay [2], in [4], in [5] and in assay [7]. In addition, the Potency entry in assay [3] and in assay [6] was “inactive” in each case.

With `CCCC[O][Al]([O]CCCC)[O]CCCC`, the molecule was classed as inactive in [1], in assay [2] and in assay [7]. Further, in assay [6], the Potency result was “inactive”.

For `O=S(=O)(O)CC(O)CCl` (stereo not given), the outcome in assay [1], in assay [2], in assay [4] and in [7] was inactive. For the same molecule, the Potency entry in assay [8], in [3] and in assay [6] was “inactive” in each case.

Consider `O=C(c1ccccc1)c1cccc(O)c1`, for which the molecule was classed as inactive in assay [1], in assay [5], in assay [9] and in assay [7]. In addition, the Potency in assay [3] is 12.4 µM (active). In addition, the Potency entry in [6] is “inactive”.

For `CCCCCCC(O)CO` (stereo not given), the result in [1], in assay [2], in assay [4] and in assay [7] was inactive. For the same molecule, the Potency result in assay [8] and in assay [6] was “inactive” in each case.

`CCCCC(CC)COC(=O)CC#N` (stereo not given): the molecule was classed as inactive in assay [1], in assay [2], in assay [4], in [5] and in [7]. Moreover, the Potency result in assay [3] and in [6] was “inactive” throughout.

On to `CC(C)C(=O)Nc1cccc(C2CN3CCSC3=N2)c1` (stereo not given), for which the molecule was classed as inactive in assay [1], in assay [2], in assay [4], in [9] and in [7]. For the same molecule, the Potency entry in [3] and in [6] was “inactive” each time.

Turning to `N=C(N)N`, the molecule was called inactive in [1] and in assay [7]. Besides, the Potency result in assay [8] and in assay [6] was “inactive” in each case.

`COc1ccc2cc(CCC(C)=O)ccc2c1`: the outcome in assay [1], in assay [2], in assay [4], in assay [5] and in assay [7] was inactive. The Potency entry in [8], in assay [3] and in assay [6] was “inactive” each time.

On to `CCC(C)SSC(C)CC` (stereo not given), for which the call in assay [1], in assay [4], in assay [5] and in assay [7] was inactive. Also, the Potency entry in assay [8], in assay [3] and in [6] was “inactive” in each case.

As for `C[C@H]1COc2c(C3(N)CC3)c(F)cc3c(=O)c(C(=O)O)cn1c23`, the molecule was classed as inactive in [1], in [2], in assay [4], in assay [5] and in [7].

For `CC(C)C[P+](C)(CC(C)C)CC(C)C`, the call in assay [1], in [2], in [4] and in assay [7] was inactive. Further, the Potency result in [6] is “inactive”.

Consider `N=C(N)N1CCc2ccccc2C1`, for which, in assay [1], the viability change, negative = cytotoxic is 3.14% [at 8.39 µM] (inactive). Besides, the activity change, negative = inhibition in assay [8] was 18.9% [at 8.39 µM] (inactive). Moreover, the activity change, negative = cytotoxicity in assay [5] was 0.84% [at 8.39 µM] (inactive); in assay [6] it was 1.92% [at 8.39 µM] (inactive); in assay [7], 8.18% [at 8.39 µM] (inactive).

As for `COc1cc(NS(=O)(=O)c2ccc(N)cc2)ncn1`, the molecule was classed as inactive in [1], in [2], in [5] and in assay [7]. Also, the Potency result in [8] and in assay [6] was “inactive” throughout.

In the case of `CC(=O)SC[C@@H](C)C(=O)N1CCC[C@H]1C(=O)N[C@@H](Cc1ccccc1)C(=O)O`, the result in assay [1], in assay [5] and in assay [7] was inactive. In addition, in assay [6], the Potency result was “inactive”.

On to `NS(=O)(=O)c1cc2c(cc1C(F)(F)F)NCNS2(=O)=O`, for which the outcome in assay [1], in [2], in assay [5] and in assay [7] was inactive. In addition, the Potency result in assay [8] and in assay [6] was “inactive” throughout.

In the case of `O=Cc1ccc(C(=O)O)cc1`, the molecule was classed as inactive in assay [1], in assay [2], in [5] and in assay [7]. For the same molecule, the Potency result in assay [8] and in assay [6] was “inactive” throughout.

As for `COC(=O)c1c(C)cc(O)c(C)c1O`, the molecule was classed as inactive in assay [1], in assay [2], in assay [4], in assay [5] and in assay [7]. In addition, the Potency result in [3] and in [6] was “inactive” throughout.

As to `Cc1cc(C)c(C)c(C)c1`, the result in assay [1], in assay [2], in assay [4], in assay [5] and in assay [7] was inactive. Also, the Potency entry in assay [8] and in [6] was “inactive” throughout.

`CC(O)CCCCn1c(=O)c2c(ncn2C)n(C)c1=O` (stereo not given): the result in assay [1], in assay [2], in [5] and in assay [7] was inactive. In addition, the Potency result in assay [8] and in assay [6] was “inactive” each time.

With `CCN(CC)CC(=O)Oc1ccc(NC(C)=O)cc1`, the result in assay [1], in [2], in assay [4], in [5], in assay [9] and in assay [7] was inactive. Further, the Potency result in assay [8], in [3] and in assay [6] was “inactive” each time.

Regarding `COc1cc2nc(N3CCN(C(=O)C4CCCO4)CC3)nc(N)c2cc1OC` (stereo not given), the molecule was classed as inactive in assay [1], in [2], in assay [4], in [5] and in assay [7]. The Potency entry in assay [8], in assay [3] and in assay [6] was “inactive” in each case.

In the case of `CCCCCCCCCCCCCCCC(=O)OC`, in assay [1], the viability change, negative = cytotoxic was -2.31% [at 19 µM] (inactive). Also, the activity change in [2] was 0.811% [at 18.9 µM] (inactive). Further, the activity change, negative = inhibition in assay [8] was 21.4% [at 19 µM] (inactive). For the same molecule, the activation in assay [3] was -1.46% [at 19 µM] (inactive). In addition, the activity, negative = inhibition in [4] is 3.6% [at 19 µM] (inactive). Further, the activity change, negative = cytotoxicity in assay [5] is 0.0056% [at 19 µM] (inactive); in assay [6] it was 4.05% [at 19 µM] (inactive); in assay [7], 0.248% [at 19 µM] (inactive).

As for `Nc1ccc(C(=O)NCC(=O)O)cc1`, the outcome in [1], in assay [2], in assay [5] and in [7] was inactive. Besides, the Potency entry in assay [8], in [3] and in assay [6] was “inactive” in each case.

Turning to `C=CC(=O)OCC[N+](C)(C)C`, the call in assay [1], in assay [2], in assay [4], in assay [5] and in assay [7] was inactive. In addition, the Potency result in assay [8], in assay [3] and in [6] was “inactive” in each case.

On to `C/C=C(\C)C(=O)OC/C=C(\C)CCC=C(C)C`, for which the outcome in [1], in [2], in assay [4], in assay [5] and in [7] was inactive. In addition, the Potency entry in assay [8], in assay [3] and in assay [6] was “inactive” in each case.

Take `C/C(=N\O)c1ccc(OCC(=O)N2CCCCC2)cc1`: the call in assay [1], in assay [4], in assay [9] and in assay [7] was inactive. The Potency result in assay [8], in assay [3] and in [6] was “inactive” throughout.

Turning to `CN(C)c1ccncc1`, the call in assay [1], in assay [2], in [4], in assay [5] and in assay [7] was inactive. In addition, the Potency result in [8], in [3] and in [6] was “inactive” in each case.

Turning to `CC(CC(=O)Cl)CC(C)(C)C` (stereo not given), the molecule was called inactive in [1], in assay [2], in assay [4] and in [7]. The Potency entry in assay [8], in [3] and in assay [6] was “inactive” each time.
